Experimental data from PubChem BioAssay AID1851 (National Center for Advancing Translational Sciences (NCATS), 2009).
Values joined by “and” are separate entries in the source; they are usually repeats but may differ in a detail not shown here. Equal entries are not always repeated. Among all 16,000 compounds or so, about 5,800 (36%) were called active. Roughly 23% stayed inconclusive and do not appear here. The list shows a part of the results. A number with no mark means an inactive call. Calls come from the whole dose curve; as a rule, active = well fitted curve in the direction sought with a large enough effect; inconclusive = small, poorly fitted or top-dose-only effect, or effect the other way; inactive = no such curve, though single readings can be large or run the other way.

target: Cytochrome P450 2C19 (Homo sapiens) (UniProt P33261); assay: Cytochrome panel assay with activity outcomes; details: recombinant CYP, pro-luciferin dealkylation, luminescence, p450-cyp2c19; series mostly up to 57.1 µM
Sequence (P33261 whole entry, looked up): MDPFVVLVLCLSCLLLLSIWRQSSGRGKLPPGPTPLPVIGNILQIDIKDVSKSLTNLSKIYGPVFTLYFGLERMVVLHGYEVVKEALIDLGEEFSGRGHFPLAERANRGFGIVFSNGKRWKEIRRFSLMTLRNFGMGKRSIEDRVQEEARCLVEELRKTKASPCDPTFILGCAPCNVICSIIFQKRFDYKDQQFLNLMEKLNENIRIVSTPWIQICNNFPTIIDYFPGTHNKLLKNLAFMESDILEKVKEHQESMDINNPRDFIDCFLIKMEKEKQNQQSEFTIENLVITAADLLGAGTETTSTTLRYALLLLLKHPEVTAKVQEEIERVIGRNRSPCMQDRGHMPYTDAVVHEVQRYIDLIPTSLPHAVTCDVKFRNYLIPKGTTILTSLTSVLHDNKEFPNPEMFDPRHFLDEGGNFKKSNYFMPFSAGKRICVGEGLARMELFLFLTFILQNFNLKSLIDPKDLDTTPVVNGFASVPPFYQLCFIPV
% is set by controls: 0 for no effect and ±100 for the full control effect.

Compound | AC50 | activity, negative = inhibition
Cc1nc2ccccc2n1CC(=O)N/N=C\C=C\c1ccccc1 | 7.08 µM (active) | –
O=C(NNS(=O)(=O)c1ccc(Cl)cc1)c1cnn(-c2ccccc2)c1-n1cccc1 | 1.12 µM (active) | –
COc1ccccc1C(c1nnnn1C(C)(C)C)N1CCN(Cc2ccncc2)CC1 (centres undefined) | 2.24 µM (active) | –
COc1cccc(Nc2ncc3nc(-c4ccccc4)c(=O)n(C)c3n2)c1 | inactive | –
O=C(OC1CCN(c2ncc(C(F)(F)F)cc2Cl)CC1)c1ccccc1 | 11.2 µM (active) | –
CC(=O)NCCNc1nc(-c2ccc(C(=O)N(C)C)cc2)nc2ccccc12 | inactive | –
O=c1sc2ccccc2n1CCCOc1ccccc1 | 1.12 µM (active) | –
O=S(=O)(Nc1ccc(Cc2ccncc2)cc1)c1ccc(Br)cc1 | 0.0224 µM (active) | –
CC1(C)CCCN(C(=O)c2coc(=O)c(Br)c2)C1 | inactive | –
CC(=O)OC[C@@H]1O[C@H](C/C=N\OC[C@@H](C)[C@H](OCc2ccccc2)C(C)C)C=C[C@@H]1OC(C)=O | – | -16.1% [at 11.4 µM]
COc1ccc2c(c1)C(=NN)c1cc(OC)ccc1-2 | 8.91 µM (active) | –
Cc1ccc(C(C)C)n1C(=O)OC(C)(C)C | – | 4.81% [at 11.4 µM]
COc1ccc(C(=O)NCc2ccc(-c3nc4ccccc4s3)cc2)cc1 | 7.94 µM (active) | –
O=C(O)CSc1sc(=S)sc1SCC(=O)O | 10 µM (active) | –
COc1ccc2[nH]cc(CCNc3ncncc3-c3ccccc3Cl)c2c1 | 0.0631 µM (active) | –
CCSC(=N)N | inactive | –
CC(=O)c1cnc2cc(C)nn2c1C | inactive | –
CCOc1ccc(N2C(=O)CS/C2=N/NC(=O)COc2ccc3ccccc3c2)cc1 | 15.8 µM (active) | –
Cc1ccc(C(=O)C(OC(=O)CN2C(=O)c3ccccc3C2=O)c2ccccc2)cc1 (centres undefined) | 3.55 µM (active) | –
CCCCCCCCC(=O)N/N=C/c1ccccn1 | 5.01 µM (active) | –
N=C(N)SCCc1cnc[nH]1 | inactive | –
COc1ccccc1-c1cc(NCc2cccc(C)c2)ncn1 | 3.98 µM (active) | –
CCOC(=O)CSCC(NC(=O)OC(C)(C)C)C(=O)OCC (centres undefined) | 10 µM (active) | –

Compound | AC50 | activity, negative = inhibition
Nc1nc(N)nc(CC(=O)O)n1 | – | -6.24% [at 11.4 µM]
COc1ccc2c(c1)c(CC(=O)O)c(C)n2C(=O)c1ccc(Cl)cc1 | inactive | –
O=C(O)CP(=O)(O)O | inactive | –
CC1CCN(CC(=O)Nc2cccc([N+](=O)[O-])c2)CC1 | 4.47 µM (active) | –
O=C(O)Cc1cc(Cl)ccc1O | – | 42.6% [at 11.4 µM]
O=C(CCN1C(=O)S/C(=C\c2ccccc2)C1=O)Nc1ccc(S(=O)(=O)Nc2nccs2)cc1 | 5.01 µM (active) | –
O=C(O)c1ccccc1C(=O)Nc1cc2c(cc1Br)-c1ccccc1C2=O | – | -19.4% [at 11.4 µM]
NC[C@H]1O[C@H](n2cnc3c(N)ncnc32)C[C@@H]1O | – | 7.59% [at 11.4 µM]
C[N+](C)(N)Cc1csc(-c2ccc(Cl)cc2)n1 | – | 8.52% [at 11.4 µM]
CN(CCc1ccc(Cl)c(Cl)c1)CCN1CCCCCC1 | inactive | –
O=C(Nc1cccc(C(F)(F)F)c1)N(Cc1ccc(Cl)cc1)CC(O)C(F)(F)F (centres undefined) | 3.98 µM (active) | –
COc1ccc(-n2c(=O)c(-c3ccc(Cl)cc3)nc3cncnc32)cc1 | inactive | –
C/C(CCN1CCCc2nc(C)c(C)cc21)=N\O[C@@H](C)c1cn([C@H](CO)Cc2ccccc2)nn1 | – | -18.6% [at 11.4 µM] and 31.1% [at 11.4 µM]
COc1ccc(CNc2nc(-c3ccc(C(=O)N(C)C)cc3)nc3ccccc23)c(OC)c1 | 15.8 µM (active) | –
CNC(=S)NNC(=O)COc1ccccc1C | inactive | –
Fc1ccc(CSc2ncnc3sc4c(c23)CCCC4)cc1 | 0.891 µM (active) | –
COCCn1c(=O)c(-c2ccccc2)nc2cnc(OC)nc21 | inactive | –
O=C(Nc1cccc(C(F)(F)F)c1)C1CCCN1S(=O)(=O)c1cccc2cccnc12 (centres undefined) | 11.2 µM (active) | –
O=C(N/N=C/c1ccc([N+](=O)[O-])o1)c1cc(-c2ccncc2)nc2ccccc12 | 2.82 µM (active) | –
CNC(=S)N1CCN(c2ccccc2OC)CC1 | 7.08 µM (active) | –
COc1ccc(-c2csc(N3C(=N)SCC3=O)n2)cc1 | inactive | –
COc1ccccc1-c1cc(NCc2ccccc2)ncn1 | 7.94 µM (active) | –
O=[N+]([O-])c1ccc2nc(-c3ccccc3)n(OCc3ccc(Cl)cc3)c2c1 | 1.58 µM (active) | –

Compound | AC50 | activity, negative = inhibition
Cc1ccc(N=Nc2ccc(N)cc2C)c(S(N)(=O)=O)c1 | – | 1.27% [at 11.4 µM]
CC(=O)NC(Cc1ccc(F)cc1)C(=O)O (centres undefined) | inactive | –
NNC(=O)CCc1ccc2ccc3ccccc3c2c1 | 0.251 µM (active) | –
CSc1nncc(/C(C)=N\Nc2ccccc2)n1 | 5.01 µM (active) | –
O=S(=O)(O)c1ccc2cc(N=Nc3cc(S(=O)(=O)O)c4cccnc4c3O)ccc2c1 | – | -22.6% [at 11.4 µM]
CCCCn1nnnc1SCC(=O)N1CCCC1 | 25.1 µM (active) | –
CCC(CC)C(=O)NCc1ccc2c(c1)cc(C)n2C | 14.1 µM (active) | –
CC1(C)CC(=O)c2cn3ncnc3nc2C1 | 15.8 µM (active) | –
CC(=O)OC[C@H]1O[C@@H](ON=C(C)C)[C@H](OC(C)=O)[C@@H](OC(C)=O)[C@H]1OC(C)=O | – | 32.2% [at 11.4 µM]
O=C(Cc1ncc(C(F)(F)F)cc1Cl)Nc1cccc(Br)c1 | 2.82 µM (active) | –
COCCn1c(=O)c(C)nc2cnc(N3CCNCC3)nc21 | inactive | –
CN(C)Cc1ccccc1-c1nccc(Nc2ccc(F)cc2)n1 | inactive | –
COc1cccc(-c2nc(NCc3cccs3)c3ccccc3n2)c1 | 3.16 µM (active) | –
O=C(Nc1nnc(CCS(=O)(=O)c2ccc(Br)cc2)s1)c1ccc([N+](=O)[O-])cc1 | inactive | –
COc1cccc([C@H]2Oc3ccc(OC)cc3/C(=N\O[C@@H]3O[C@H](COC(C)=O)[C@H](OC(C)=O)[C@H](OC(C)=O)[C@H]3OC(C)=O)[C@@H]2O)c1 | – | 14.8% [at 11.4 µM]
C[C@@H]1C(=O)N(C)C(=O)c2nc[nH]c21 | inactive | –
Nc1c(OCC(=O)O)ccc2cc(S(=O)(=O)O)ccc12 | – | -19.3% [at 11.4 µM]
CNC(=S)N1N=C(c2ccc(OC)cc2)CC1c1ccc(N(C)C)cc1 (centres undefined) | 3.16 µM (active) | –
Cc1cccc(CCNc2nc3ccccc3n3nnnc23)c1 | 1.58 µM (active) | –
COc1ccccc1CN1CCCC2(CCN(C(C)=O)CC2)C1 | inactive | –
CN(C)Cc1ccccc1-c1cc(NCc2cccs2)ncn1 | inactive | –
COc1ncc2nc(-c3ccc(Cl)cc3)c(=O)n(C)c2n1 | inactive | –
C=CC[C@@H]1C=C[C@H](Oc2ccc(C)cc2)[C@H](COC(=O)NCc2cccc3ccccc23)O1 | 1.26 µM (active) | –

Compound | AC50 | activity, negative = inhibition
O=C1C2=CC[C@@H]3C(=O)N(c4ccc(F)cc4F)C(=O)[C@H]3[C@H]2[C@H](O)[C@H]2O[C@H]12 | – | -24% [at 11.4 µM]
COc1ccccc1CCn1c(=O)c(-c2ccc(F)c(F)c2)nc2cncnc21 | 1.26 µM (active) | –
O=c1n(CCCN2CCN(c3cccc(Cl)c3)CC2)nc2ccccn12 | inactive | –
CCOc1ccc(C(=O)Nc2ccccc2N2CCCC2)cc1 | 15.8 µM (active) | –
CCCCCC(=O)Nc1cc2[nH]c(=O)cc(COC)c2cc1C | inactive | –
COc1cccc(-c2ccc3ncnc(NCc4cccs4)c3c2)c1 | 10 µM (active) | –
Cc1ccc(C)c(C(=O)CN2C(=O)c3ccccc3S2(=O)=O)c1 | inactive | –
COc1ccc(C=NC(CO)C(O)c2ccc([N+](=O)[O-])cc2)cc1 (centres undefined) | inactive | –
Nc1nc(SCc2ccc([N+](=O)[O-])cc2)c2ncn([C@@H]3O[C@@H](CO)[C@@H](O)[C@H]3O)c2n1 | inactive | –
Cc1nn(C(C)(C)C)c(OC(=O)c2ccco2)c1Sc1ccccc1 | 7.08 µM (active) | –
CCCCNC(=S)NNC(=O)c1csc2c1CCC(C)C2 (centres undefined) | 3.98 µM (active) | –
CC(C)(C)C(=O)OCc1cn(-c2ccc(Cl)cc2)nn1 | 8.91 µM (active) | –
C[C@@H](CNC(N)=O)NC(N)=O | – | 25.4% [at 11.4 µM]
CCOc1cc(CC(=O)N[C@@H](CC(C)C)c2ccccc2N2CCCCC2)ccc1C(=O)O | – | 18.6% [at 25.6 µM]
Nc1nc(-c2cccc([N+](=O)[O-])c2)cc(-c2cc(-c3cccc([N+](=O)[O-])c3)nc(N)n2)n1 | – | 14.8% [at 11.4 µM]
NS(=O)(=O)c1ccc(N=Nc2ccc(O)c(C(=O)O)c2)cc1 | – | 5.09% [at 11.4 µM]
O=C(c1ccco1)N1CCC2(CC1)CN(Cc1cc(C(F)(F)F)cc(C(F)(F)F)c1)C2 | inactive | –
CO[C@@H]1COC(=O)CC=C[C@@H](C)[C@@H]2C=C[C@@H](O)[C@@H](COC(=O)C/C=C\[C@H]1C)O2 | – | -8% [at 11.4 µM]
Cn1c(=O)c(-c2cccs2)nc2cnc(N3CCNCC3)nc21 | inactive | –
O=C(O)c1ccccc1C(=O)NNc1ccc(F)cc1 | inactive | –
